# Screening results from PubChem BioAssay.
# In the library only some 1.5% were active in any assay of this set; here they are far more common.
# TrxR1 substrate = qHTS Assay for Substrates of Mammalian Selenoprotein Thioredoxin Reductase 1 (TrxR1): qHTS. Thioredoxin reductase 1, cytoplasmic (Rattus norvegicus), O89049. purified TrxR1 substrate turnover, NADPH consumption readout. Potency, µM (series often up to 114 µM). 0.01% of 390,000 active. AID 588456, 2011; active = well fitted curve in the direction sought with a large enough effect; inconclusive = small, poorly fitted or top-dose-only effect, or another doubt; inactive = no such curve, though single readings can be large; an effect the other way counts as inactive or inconclusive; note: nearly all actives have a fitted effect of over 50% in size
#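 Rat TrxR1, dispensed at 90 nM, was prereduced with 400 uM NADPH (final) for 5 min at ~22 deg C, then incubated with compound 15 min before 400 uM selenite. A first-read NADPH fluorescence drop versus no-compound background flagged substrates.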
# PI4K2A block = qHTS for small molecular inhibitors of PI4K2A | Phosphatidylinositol 4-kinase type 2-alpha (Homo sapiens), Q9BTU6 | AID 1346378, 2018 | purified PI4K2A, ADP-Glo luminescence, 1 h; stronger effect = lower value | 0.13% of 420,000 active | activity change, negative = inhibition, % at 76.9 µM; in the data active = activity change below about -50%; inconclusive = mostly about -30% to -49%
#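 Compounds are screened against recombinant PI4K2A using PI as substrate and ATP, the latter dispensed at 300 microM. Reactions run one hour at ambient temperature before ADP-Glo detection; full inhibition defined by wells lacking enzyme.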
# Giardia kill = Small Molecules that selectively kill Giardia lamblia: qHTS. Giardia lamblia trophozoite viability. activity change, % at 7.66 µM, hits read low. 0.15% of 340,000 active; in the data active = activity change below about -80%; inconclusive = between about -30% and that limit;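 note: parasites exposed to compound for two days anaerobically before the ATP read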
#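 Killing of trophozoites was scored by loss of ATP luminescence after a 48 hrs anaerobic exposure to compounds at 37 deg C, using 100 cells per well.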
# FBPA coupling cs = qHTS Assay for Inhibitors of Fructose-1,6-bisphosphate Aldolase from Giardia Lamblia: Coupling assay counterscreen. coupling enzyme system counterscreen, AmpLite Red fluorescence. 0.67% of 290,000 active. AID 2472, 2010. activity change, negative = inhibition, % at 58.2 µM, hits read low; in the data active = activity change below about -30%
#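 Coupling enzymes only (glyceraldehyde-3-phosphate) + compound, at 57.5 uM final, 10 min RT; add substrate/coupling/AmpLite Red mix, 20 min RT; fluorescence ex 525/em 598 nm. Actives flag coupling-system interference.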
# TrxR1 inh = qHTS Assay for Inhibitors of Mammalian Selenoprotein Thioredoxin Reductase 1 (TrxR1): qHTS; Thioredoxin reductase 1, cytoplasmic (Rattus norvegicus), O89049; recombinant rTrxR1, NADPH fluorescence consumption, selenite substrate; Potency, µM (doses to about 114 µM), most hits filed as inhibitors; 1% of 390,000 active; active = well fitted curve in the direction sought with a large enough effect; inconclusive = small, poorly fitted or top-dose-only effect, or another doubt; inactive = no such curve, though single readings can be large; an effect the other way counts as inactive or inconclusive; note: nearly all actives have a fitted effect of over 65% in size
#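 Rat TrxR1 (90 nM in the dispensed reagent) was pre-reduced with 400 uM NADPH for 5 min at room temperature, then incubated with compound for 15 min. After 400 uM selenite was added, NADPH fluorescence (Ex 340/Em 450 nm) was followed for 8 min.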
# GALK inhibitor = qHTS Assay for Inhibitors of Human Galactokinase (GALK); Purified GALK, Kinase-Glo residual ATP luminescence; Potency, µM (doses to about 57.5 µM), hits mostly inhibitors; 0.007% of 270,000 active; AID 1868, 2009; active = well fitted curve in the direction sought with a large enough effect; inconclusive = small, poorly fitted or top-dose-only effect, or another doubt; inactive = no such curve, though single readings can be large; an effect the other way counts as inactive or inconclusive
#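 Quantitative HTS: GALK 5 nM, ATP 35 uM, galactose 100 uM, 1 h room temperature, then luciferase-based ATP detection.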
# Casp1 catalase = Concentration-Response Counterscreen for Redox Active Inhibitors of Caspase-1: Catalase | Potency, µM (doses to about 57.5 µM), hits mostly inhibitors | caspase-1 Ac-WEHD-AFC fluorescence rate, catalase buffer | shares compounds with FBPA coupling cs | 30 tested, under 10 active
# Casp1 confirm = Confirmation Concentration-Response Assay for Allosteric/Competitive Inhibitors of Caspase-1; 20% of 60 active; Potency, µM (highest dose often 57.5 µM), hits mostly inhibitors; purified caspase-1, fluorogenic substrate cleavage; shares compounds with FBPA coupling cs
# Casp7 confirm = Confirmation Concentration-Response Assay for Allosteric/Competitive Inhibitors of Caspase-7. recombinant caspase-7, fluorogenic substrate cleavage. shares compounds with FBPA coupling cs. 60 tested, under 10 active. Potency, µM (titrated, usually from 57.5 µM), hits mostly inhibitors; active = well fitted inhibition curve with a large enough effect in the main read-out, with a control signal flat, not every such curve was filed as active; inconclusive = small, poorly fitted or top-dose-only effect, or a change in a side signal; inactive = no such curve, though single readings can be large or run the other way
# CASP7 redox cys = Concentration-Response Counterscreen for Redox Active Inhibitors of Caspase-7: Cysteine; shares compounds with FBPA coupling cs; caspase-7 enzyme with cysteine, fluorogenic substrate, redox counterscreen; Potency, µM (top dose mostly 57.5 µM), actives largely listed as inhibitors; 60 tested, under 10 active; AID 908, 2007
# CASP7 redox cat = Concentration-Response Counterscreen for Redox Active Inhibitors of Caspase-7: Catalase | shares compounds with FBPA coupling cs | Potency, µM (titrated, usually from 57.5 µM), actives largely listed as inhibitors | Caspase-7 Ac-DEVD-AFC fluorescence rate, catalase buffer | 30 tested, under 10 active
# CASP1 redox cys = Concentration-Response Counterscreen for Redox Active Inhibitors of Caspase-1: Cysteine; Potency, µM (doses to about 57.5 µM), actives largely listed as inhibitors; AID 929, 2007; recombinant caspase-1, fluorogenic substrate, cysteine buffer; 60 tested, under 10 active; shares compounds with FBPA coupling cs
# Hits are given with their value; n = inactive; u = inconclusive; x = no result shown; [ ] = another dose, or the depositor's remark. Unless noted, calls come from the whole dose curve; as a rule, active = well fitted inhibition curve with a large enough effect in the main read-out, with a control signal flat; inconclusive = small, poorly fitted or top-dose-only effect, or a change in a side signal; inactive = no such curve, though single readings can be large or run the other way.
SMILES,TrxR1 substrate,PI4K2A block,Giardia kill,FBPA coupling cs,TrxR1 inh,GALK inhibitor,Casp1 catalase,Casp1 confirm,Casp7 confirm,CASP7 redox cys,CASP7 redox cat,CASP1 redox cys
COc1ccc2c(c1)Cc1sc(NC(=O)c3cccs3)nc1-2,n,n,n,-35,n,n,u,n,n,n,n,n
NC(=O)c1c(N)sc2c1CCCCC2,n,u,n,n,n,n,x,x,x,x,x,x
COc1ccc(Cn2c(=O)[nH]c3cc(C(=O)N4CCN(Cc5ccccc5)CC4)ccc3c2=O)cc1,n,n,n,n,n,n,n,n,u,u,u,n
COc1ccc(N(CC(=O)NCc2ccco2)S(=O)(=O)c2ccc(C)cc2)cc1OC,n[0.0914 µM],n,n,n,n,n,x,x,x,x,x,x
CC/C(=C\c1ccc(C(=O)OC)cc1)c1cc(OC)cc2oc3ccccc3c12,n,x,x,x,n,x,x,x,x,x,x,x
Cc1nc2c(-c3ccccc3)c(C)nn2c(C)c1CCC(=O)NCc1ccco1,n,n,n,n,n,n,x,x,x,x,x,x
Cc1ccccc1NC(=O)C1Cc2ccccc2CN1C(=O)c1ccco1 (centres undefined),n,n,n,n,u,n,x,x,x,x,x,x
O=C(NC1CCCCN(Cc2cccc(Cl)c2)C1=O)c1cccc(F)c1 (centres undefined),x,n,x,x,x,x,x,x,x,x,x,x
O=C(COC(=O)c1cc(-c2ccco2)nc2ccccc12)NCc1ccc2c(c1)OCO2,n,n,n,n,n,n,u,u,u,n,n,u
COc1ccccc1-c1cc(=O)c2cc(O)ccc2o1,x,x,x,n,x,x,x,x,x,x,x,x
Fc1ccc(CNc2nc(-c3ccco3)cc(C(F)(F)F)n2)cc1,n,n,n,n,25µM,n,x,x,x,x,x,x
Cc1ccc(N2C(=O)[C@@H]3[C@H](C2=O)C2c4ccccc4C=CN2[C@@H]3C(=O)c2ccco2)cc1 (some centres undefined),n,n,n,-41,u,n,x,25µM,n,n,x,u
COc1ccc(C(=O)CCN2CCN(c3ccccc3OC)CC2)cc1,n,n,n,n,14µM,n,x,x,x,x,x,x
O=C(c1ccccc1)c1ccc(N2CCOCC2)cc1,n,n,n,x,u,x,x,x,x,x,x,x
O=C(O[C@H]1[C@H](Cc2ccccc2)NS(=O)(=O)[C@H]2CC3C=C[C@]12O3)c1ccc(Br)cc1,n,x,x,x,n,x,x,x,x,x,x,x
